# Bioassay records deposited in PubChem BioAssay by several laboratories.
# Rows were chosen to be rich in hits. Some 2.5% of all compounds tested hit in one or more screens of this group.
# p97 inhibitor – inhibitors of human p97 ATPase, primary screen, biochemical; hit rate 0.42% among 220,000; inhibition, % at 8 µM; recombinant p97 ATPase, Kinase-Glo ATP luminescence, 3 h; Transitional endoplasmic reticulum ATPase (Homo sapiens), P55072; in the data active = inhibition above about 15%;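 also: 0% = DMSO vehicle and 100% = wells lacking enzyme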
# PHOSPHO1 block – PubChem AID 1565; recombinant PHOSPHO1, absorbance phosphatase assay; inhibition, % at 13.3 µM; Phosphoethanolamine/phosphocholine phosphatase (Homo sapiens), Q8TCT1; hit rate 1.1% among 290,000; in the data active = inhibition above about 60%
# Target sequence (Q8TCT1 whole entry, looked up): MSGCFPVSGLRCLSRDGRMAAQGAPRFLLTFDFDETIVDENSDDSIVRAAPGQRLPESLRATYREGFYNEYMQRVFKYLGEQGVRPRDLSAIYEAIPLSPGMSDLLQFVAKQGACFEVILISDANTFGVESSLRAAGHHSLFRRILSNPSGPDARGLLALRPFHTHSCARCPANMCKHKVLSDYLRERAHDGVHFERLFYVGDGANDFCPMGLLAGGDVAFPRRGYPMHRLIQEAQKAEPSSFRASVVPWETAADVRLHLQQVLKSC
# HDAC3 inh – HDAC3 deacetylase inhibitors, primary screen, biochemical, fluorescence, cell-free homogeneous; inhibition, % at 8.3 µM; AID 2718, 2010; recombinant HDAC3, fluorogenic peptide/trypsin coupled; hit rate 0.15% among 320,000; in the data active = inhibition above about 26%, passing the limit was not always enough; inconclusive = no clear call, values can overlap the other calls
# G6PDH CS – L. mesenteroides G6PDH inhibitors, counter-screen for G6PDH-coupled screening assays, biochemical, Leuconostoc mesenteroides enzyme; glucose-6-phosphate dehydrogenase [Leuconostoc mesenteroides]; hit rate 0.12% among 200,000; inhibition, % at 5 µM; AID 1020, 2008; Purified L. mesenteroides G6PDH, diaphorase/resazurin coupled fluorescence, 45 min; in the data active = inhibition above about 50%
# UBC9 SUMO inh – inhibitors of in vitro SUMOylation cascade, primary screen, biochemical, HTRF, uHTS | SUMO-conjugating enzyme UBC9 (Homo sapiens), P63279 | HTRF SUMOylation assay, SAE1/SAE2 + UBC9 | inhibition, % at 35 µM | hit rate 0.36% among 290,000; in the data active = inhibition above about 50%, passing the limit was not always enough; inconclusive = no clear call, values can overlap the other calls
# Target sequence (P63279 whole entry, looked up): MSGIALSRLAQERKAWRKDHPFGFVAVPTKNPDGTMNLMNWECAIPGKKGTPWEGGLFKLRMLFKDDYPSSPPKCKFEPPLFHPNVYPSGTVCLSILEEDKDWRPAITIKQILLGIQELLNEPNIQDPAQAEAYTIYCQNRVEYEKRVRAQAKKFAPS
# PfM18AAP inh – PfM18AAP inhibitors, malaria aminopeptidase, primary screen, biochemical, QFRET, recombinant enzyme. M18 aspartyl aminopeptidase (Plasmodium falciparum 3D7). H-Glu-NHMec fluorogenic cleavage. inhibition, % at 7.35 µM. hit rate 1.2% among 290,000. AID 1822, 2009;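 active = inhibition above the campaign mean inhibition over all tested compounds plus 3 SD, cut at about 28% in these data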;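 also: 0% = plate median of test compound wells and 100% = 2 mM ZnCl2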
# * = called active by the depositor; ? = inconclusive; . = not tested or not shown.
SMILES,p97 inhibitor,PHOSPHO1 block,HDAC3 inh,G6PDH CS,UBC9 SUMO inh,PfM18AAP inh
COc1cccc(CNC(=O)Cn2ncn3cccc3c2=O)c1OC,.,1.8,.,.,14.0,2.8
CC1CN(CC(=O)NCc2ccc(Cl)cc2)CC(C)O1 (configuration not stated),.,44.0,-1.1,.,3.6,0.8
CCOc1ccc(-n2c(N)c(C(=O)N3CCN(C)CC3)sc2=S)cc1,9.2,10.8,6.5,-2.1,0.3,0.3
CCOc1ccc(CC(=O)NNC(=S)Nc2ccccc2)cc1Br,2.1,87.4*,4.6,6.1,-78.8,3.0
Cn1cc(S(=O)(=O)N2CCCC2)cc1C(=O)NCc1ccccc1Cl,.,12.3,2.8,.,6.7,-11.2
CCc1nnc2c(NCCc3ccccc3)nc3ccccc3n12,.,11.4,3.1,.,15.0,-8.9
COc1ccc(C(=O)n2nc(-c3ccc(OC)cc3)nc2N)cc1,-2.5,8.7,58.7*,13.3,19.5,-0.2
Cc1ccc(/C=N/c2sc3c(c2C#N)CCCCC3)o1,6.3,61.0*,1.0,-2.9,-6.4,27.7
CC(=O)c1sc(=S)n(-c2ccccc2)c1C,-1.8,34.2,-0.4,.,-13.9,1.4
COc1ccc(CN2C(=O)/C(=C/c3ccc(-c4ccc(Cl)c(C(=O)O)c4)o3)SC2=S)cc1,7.7,9.4,.,0.9,39.4,3.0
OC1COC(O)C(O)C1O (configuration not stated),.,.,-8.8,.,.,.
O=C(O)CCCN1C(=O)/C(=C/c2cn(-c3ccccc3)nc2-c2cccs2)SC1=S,-3.7,72.1*,.,15.2,59.8,-9.9
O=C(CSc1nccn1-c1ccc(Cl)cc1)Nc1ccc2c(c1)OCO2,0.8,88.9*,6.4,2.8,-1.6,8.0
O=C(NCCN1CCCC1)c1cccc(Cl)c1,1.8,60.0*,1.3,-4.1,3.7,-0.5
O=C1OC(c2ccc(F)cc2)=C/C1=C\c1ccc([N+](=O)[O-])o1,6.3,-7.3,-2.7,13.7,51.5*,9.7
COc1ccc(N(CC(=O)NC2CCCC2)C(=O)Cn2nnc(-c3ccc(OC)c(OC)c3)n2)c(OC)c1,.,17.4,-2.0,.,9.9,-10.4
O=S(=O)(NCc1csc(-c2cccnc2)n1)c1ccc(Br)cc1,.,80.2*,1.3,.,12.1,6.8
CC(=O)c1ccc(NC(=S)NCc2ccc(Cl)cc2Cl)cc1,2.9,-102.8,11.6,-4.2,-2.1,-5.5
COC(=O)C(C)Sc1ccc2nnc(-c3ccc(F)cc3)n2n1 (configuration not stated),3.1,64.6*,.,6.5,32.3,-7.9
O=C1CCC/C(=N/NC(=O)c2cc(NS(=O)(=O)c3cccs3)cc(NS(=O)(=O)c3cccs3)c2)C1,10.8,21.9,6.8,.,8.5,29.6*
COc1ccc(OCCc2nnc(N)s2)cc1,2.2,62.3*,6.1,12.9,7.2,6.5
O=C(O)c1cc(-c2ccc(/C=C3/SC(=S)N(Cc4ccccc4)C3=O)o2)ccc1Cl,3.7,65.1*,.,16.6,46.2,5.7
CCCCCCC(=O)N(O)C1CC(=O)N(c2ccc(Cl)cc2)C1=O (configuration not stated),3.3,16.0,62.9*,.,10.0,-9.4
Cc1ccc(/C=C/S(=O)(=O)NCCC(=O)NCc2ccc(F)cc2)cc1,.,.,2.5,.,.,.
CCOC(=O)C1(Cc2ccccc2C)CCCN(Cc2cc(OC)c(O)c(OC)c2)C1 (configuration not stated),-2.3,28.1,7.1,58.6*,-26.2,-2.7
SMILES,p97 inhibitor,PHOSPHO1 block,HDAC3 inh,G6PDH CS,UBC9 SUMO inh,PfM18AAP inh
CCSc1cc(C)nc2c(-c3ccc(Cl)cc3)c(C)nn12,-1.8,-4.2,-5.9,5.8,46.0,1.5
Cn1nccc1C(=O)Nc1sc2c(c1C(N)=O)CCCC2,1.6,6.1,-1.4,6.1,-0.7,2.1
Cc1c(N2C(=O)c3ccc4c5c(ccc(c35)C2=O)CC4)c(=O)n(-c2ccccc2)n1C,5.7,77.9*,7.3,1.5,55.7*,4.0
Nn1c(SC/C=C/c2ccccc2)nnc1-c1ccccn1,-1.4,83.6*,3.7,5.6,14.1,-4.3
Cc1cccc2c(N)c3c(nc12)N(C)CC3,.,42.0,-19.6,.,5.7,31.3*
CCN(CC)CCN(C)C(=O)CCc1nnc(-c2ccc(C)s2)o1,-2.3,60.1*,2.8,5.0,-7.9,-9.2
Cc1cc(Cl)ccc1OCC(=O)Nc1ccccc1C(=O)N1CCOCC1,.,61.0*,-7.0,.,-5.0,0.4
CN(CC(=O)Nc1ccncc1)S(=O)(=O)c1ccc(Br)cc1,3.7,-9.3,1.5,7.7,3.7,3.2
COc1ccc(S(=O)(=O)NCc2cc(=O)n(C)c(=O)n2C)cc1C,.,10.6,?,.,2.2,-3.2
Cc1nn(C(=O)c2cccs2)c(N)c1-c1ccccc1,3.1,4.9,-4.6,6.0,-8.1,1.7
COc1ccc(S(=O)(=O)/N=C2\C=C(Nc3ccc(O)cc3)C(=O)c3ccccc32)cc1,.,4.1,19.8,.,25.0,18.2
CC(=O)Nc1ccc(S(=O)(=O)N2CCC(c3nc4c(nnn4Cc4ccccc4Cl)c(=O)[nH]3)CC2)cc1,.,-27.9,5.5,.,-11.2,2.2
CCn1c(C)[n+](CCOCC[n+]2c(C)n(CC)c3cc(Cl)c(Cl)cc32)c2cc(Cl)c(Cl)cc21,-2.0,82.6*,-0.7,11.0,5.0,3.9
CCOc1ccc(OCCn2c(=S)[nH]c3ccccc32)cc1,.,-11.0,2.2,.,1.7,-3.6
CCC(C)(C)n1nnnc1C(c1ccc(O)c(OC)c1)N1CCN(c2nc3ccccc3s2)CC1 (configuration not stated),5.4,67.5*,4.8,6.3,5.3,6.2
CC(/C=C1\SC(=S)N(NS(=O)(=O)c2ccc(C)cc2)C1=O)=C\c1ccccc1,-10.4,12.3,7.0,.,58.9*,7.5
Cc1ncc2c(c1OC(=O)c1ccccc1)COC(C)(C)OC2,-7.6,11.3,-15.9,-3.7,-8.2,-8.5
CC(=O)C(Sc1nc(N(C)C)nc(N(C)C)n1)C(=O)Nc1ccccc1 (configuration not stated),1.9,24.7,2.0,-4.1,12.0,8.2
Cc1ccccc1OC(=O)n1c(=S)oc2cc(Cl)ccc21,4.2,102.7*,0.1,-3.6,-3.5,22.8
O=C(c1cccc(Cl)c1)N1CCC(N2CCC(C(=O)N3CCCC3)CC2)CC1,.,32.4,1.7,.,19.9,2.1
NC(=O)c1ccc(OCC(F)(F)C(F)(F)C(F)(F)C(F)(F)C(F)(F)C(F)F)cc1,1.8,51.3,30.9*,6.1,6.5,-1.8
CC(C)=CCc1c(O)cc2oc3c(CC=C(C)C)c(O)c(O)c(CC=C(C)C)c3c(=O)c2c1O,.,31.1,-4.5,.,50.3*,.
CSc1ncccc1C(=O)NCCc1ccc(S(N)(=O)=O)cc1,.,35.1,0.8,.,-1.7,0.5
